According to PubChem BioAssay AID1159580 (chemical genetic matrix, 2015):
Several values for one entry are separate records, joined by “and”; a condition that tells them apart may be missing. Equal entries are not always repeated. The whole screen tested about 5,500 compounds, of which about 2,000 (36%) were called active. Not shown: some 18% with an inconclusive outcome. No stated cut-off is given here; in the data, active means normalized growth mostly below about 0.91 (no sharp cut-off); inconclusive means no clear call, values can overlap the other calls; inactive means mostly above about 0.92. The list shows a part of the results.

Experiment: chemical genetic growth profiling, strain panel (AID 1159580);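 further: tested at 20 µM; growth read once vehicle control cultures reached saturation at 30 °C; 1 = growth at the plate median or of vehicle wells; lower values mean less growth of the strain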
Settings: S. cerevisiae deletion strains, growth OD

Measured: normalized growth

CO/N=C(\C(=O)N[C@@H]1C(=O)N2C(C(=O)O)=C(CSc3nc(=O)c(O)nn3C)CS[C@H]12)c1csc(N)n1
active: locus YHR013C, strain ard1, active compounds read low 1.2 [resistant]
inactive: locus YAL021C, strain ccr4, active compounds read low 0.982 | locus YAL026C, strain drs2, active compounds read low 0.974 | locus YAL030W, strain snc1, active compounds read low 0.984 | locus YBL061C, strain skt5, active compounds read low 0.966 | locus YBR009C, strain hhf1, active compounds read low 0.985 | locus YBR021W, strain FUR4, active compounds read low 1.03 | locus YBR023C, strain chs3, active compounds read low 0.979 | locus YBR171W, strain sec66, active compounds read low 0.96 | locus YBR229C, strain ROT2, active compounds read low 0.999 | locus YBR231C, strain swc5, active compounds read low 0.975 | locus YBR279W, strain paf1, active compounds read low 0.959 | locus YCL011C, strain gbp2, active compounds read low 0.958 | locus YCL016C, strain dcc1, active compounds read low 0.976 | locus YCL029C, strain bik1, active compounds read low 0.986 | locus YCL061C, strain MRC1, active compounds read low 0.969 | locus YCL069W, strain vba3, active compounds read low 0.986 | locus YCR088W, strain abp1, active compounds read low 0.962 | locus YDL005C, strain med2, active compounds read low 0.984 | locus YDL035C, strain GPR1, active compounds read low 0.982 | locus YDL040C, strain nat1, active compounds read low 0.973 | locus YDL074C, strain BRE1, active compounds read low 1.03 | locus YDL101C, strain DUN1, active compounds read low 0.996 | locus YDL134C, strain PPH21, active compounds read low 1 | locus YDL185W, strain tfp1, active compounds read low 0.946 | locus YDL192W, strain arf1, active compounds read low 0.984 | locus YDR001C, strain nth1, active compounds read low 0.959 | locus YDR069C, strain doa4, active compounds read low 1 | locus YDR101C, strain arx1, active compounds read low 1.02 | locus YDR137W, strain rgp1, active compounds read low 0.968 | locus YDR159W, strain sac3, active compounds read low 0.921 | locus YDR162C, strain NBP2, active compounds read low 0.97 | locus YDR195W, strain ref2 1.01 | locus YDR297W, strain sur2, active compounds read low 0.98 | locus YDR318W, strain mcm21, active compounds read low 0.982 | locus YDR334W, strain swr1, active compounds read low 0.931 | locus YDR335W, strain msn5, active compounds read low 0.966 | locus YDR388W, active compounds read low 0.981 | locus YDR392W, strain spt3, active compounds read low 0.968 | locus YDR502C, strain sam2, active compounds read low 1.01 | locus YEL003W, strain gim4, active compounds read low 0.972 | locus YEL037C, strain rad23, active compounds read low 0.969 | locus YEL061C, strain CIN8 (second series), active compounds read low 0.947 | locus YEL061C, strain CIN8, active compounds read low 1 | locus YER015W, strain faa2, active compounds read low 0.977 | locus YER016W, strain bim1, active compounds read low 0.976 | locus YER110C, active compounds read low 0.974 | locus YER111C, strain swi4, active compounds read low 0.979 | locus YER155C, strain BEM2 (second series), active compounds read low 0.959 | locus YER155C, strain BEM2, active compounds read low 1.01 | locus YER167W, strain BCK2, active compounds read low 0.988 | locus YFR010W, strain ubp6, active compounds read low 0.959 | locus YGL078C, strain dbp3, active compounds read low 0.992 | locus YGL086W, strain mad1, active compounds read low 1.03 | locus YGL167C, strain pmr1, active compounds read low 0.956 | locus YGL173C, strain kem1, active compounds read low 0.975 | locus YGL227W, strain vid30, active compounds read low 0.977 | locus YGL240W, strain doc1, active compounds read low 0.975 | locus YGL248W, strain PDE1, active compounds read low 1 | locus YGL253W, strain hxk2, active compounds read low 0.981 | locus YGR135W, strain pre9, active compounds read low 0.948 | locus YGR252W, strain gcn5, active compounds read low 1.02 | locus YHR027C, strain rpn1, active compounds read low 0.978 | locus YHR030C, strain SLT2, active compounds read low 0.988 and 1.01 | locus YHR079C, strain IRE1 (second series), active compounds read low 0.966 | locus YHR079C, strain IRE1, active compounds read low 1.01 | locus YHR094C, strain hxt1, active compounds read low 0.976 | locus YHR129C, strain ARP1, active compounds read low 0.992 | locus YHR142W, strain chs7, active compounds read low 0.982 | locus YHR200W, strain rpn10, active compounds read low 0.984 | locus YIL066C, strain RNR3, active compounds read low 1.02 | locus YIL073C, strain SPO22, active compounds read low 0.941 | locus YIL125W, strain kgd1, active compounds read low 0.985 | locus YIR030C, strain dcg1, active compounds read low 0.961 | locus YJL092W, strain hpr5, active compounds read low 0.975 | locus YJL095W, strain BCK1 (second series), active compounds read low 0.966 | locus YJL095W, strain BCK1, active compounds read low 1.02 and 0.999 | locus YJL115W, strain asf1, active compounds read low 0.952 | locus YJL129C, strain trk1, active compounds read low 0.958 | locus YJL134W, strain LCB3, active compounds read low 0.993 | locus YJL154C, strain vps35, active compounds read low 0.954 | locus YJL164C, strain tpk1, active compounds read low 0.992 | locus YJL166W, strain qcr8, active compounds read low 0.981 | locus YJL168C, strain set2, active compounds read low 0.998 | locus YJL187C, strain SWE1 (second series), active compounds read low 1.01 | locus YJR043C, strain POL32, active compounds read low 1.03 | locus YJR066W, strain TOR1, active compounds read low 0.965 | locus YJR075W, strain HOC1, active compounds read low 0.994 | locus YKL009W, strain mrt4, active compounds read low 0.974 | locus YKL068W, active compounds read low 0.974 | locus YKL085W, strain MDH1 (second series), active compounds read low 0.984 | locus YKL085W, strain MDH1, active compounds read low 0.984 | locus YKL160W, strain elf1, active compounds read low 0.968 | locus YKL190W, strain CNB1, active compounds read low 0.992 | locus YKR001C, strain vps1, active compounds read low 0.993 | locus YKR026C, strain gcn3, active compounds read low 0.974 | locus YKR091W, strain srl3, active compounds read low 0.982 | locus YLL001W, strain dnm1, active compounds read low 0.965 | locus YLL026W, active compounds read low 0.986 | locus YLL041C, strain sdh2, active compounds read low 0.949 | locus YLR027C, strain aat2, active compounds read low 0.971 | locus YLR039C, strain RIC1, active compounds read low 0.988 | locus YLR058C, strain SHM2, active compounds read low 0.994 | locus YLR102C, strain apc9, active compounds read low 0.985 | locus YLR113W, strain HOG1, active compounds read low 1.04 | locus YLR221C, strain rsa3, active compounds read low 0.969 | locus YLR258W, strain gsy2, active compounds read low 0.957 | locus YLR262C, strain YPT6 (second series), active compounds read low 0.947 | locus YLR262C, strain YPT6, active compounds read low 0.982 | locus YLR268W, strain sec22, active compounds read low 0.992 | locus YLR320W, strain mms22, active compounds read low 0.97 | locus YLR330W, strain CHS5, active compounds read low 0.983 | locus YLR342W, strain FKS1 (second series), active compounds read low 0.985 | locus YLR342W, strain FKS1, active compounds read low 0.983 | locus YLR357W, strain rsc2, active compounds read low 0.893 | locus YLR370C, strain arc18, active compounds read low 0.971 | locus YLR371W, strain rom2, active compounds read low 0.979 | locus YLR384C, strain iki3, active compounds read low 0.967 | locus YLR418C, strain cdc73, active compounds read low 0.994 | locus YML016C, strain PPZ1, active compounds read low 0.996 | locus YML032C, strain rad52, active compounds read low 1.02 | locus YML120C, strain ndi1, active compounds read low 0.986 | locus YML124C, strain tub3, active compounds read low 0.989 | locus YMR058W, strain fet3, active compounds read low 0.969 | locus YMR078C, strain ctf18, active compounds read low 0.964 | locus YMR125W, strain sto1, active compounds read low 0.958 | locus YMR129W, active compounds read low 0.996 | locus YMR205C, strain PFK2, active compounds read low 0.968 | locus YMR223W, strain ubp8, active compounds read low 0.96 | locus YMR231W, strain pep5, active compounds read low 0.977 | locus YMR263W, strain SAP30, active compounds read low 1.01 | locus YMR307W, strain GAS1, active compounds read low 0.981 | locus YNL067W, strain RPL9B, active compounds read low 1.02 | locus YNL071W, strain lat1, active compounds read low 0.956 | locus YNL183C, strain NPR1, active compounds read low 0.96 | locus YNL209W, strain ssb2, active compounds read low 0.961 | locus YNL233W, strain BNI4, active compounds read low 1.03 | locus YNL248C, strain rpa49, active compounds read low 0.924 | locus YNL250W, strain rad50, active compounds read low 0.951 | locus YNL271C, strain bni1, active compounds read low 0.992 | locus YNL298W, strain CLA4, active compounds read low 0.969 | locus YNL307C, strain MCK1, active compounds read low 0.987 | locus YNL322C, strain KRE1 (second series), active compounds read low 0.978 | locus YNR049C, strain mso1, active compounds read low 0.97 | locus YNR052C, strain pop2, active compounds read low 0.986 | locus YOL006C, strain TOP1, active compounds read low 1.11 | locus YOL012C, strain htz1 0.913 | locus YOL147C, strain pex11, active compounds read low 0.972 | locus YOR001W, strain rrp6, active compounds read low 0.963 | locus YOR061W, strain CKA2, active compounds read low 0.998 | locus YOR069W, strain VPS5, active compounds read low 0.988 | locus YOR070C, strain gyp1, active compounds read low 0.977 | locus YOR080W, strain dia2, active compounds read low 0.971 | locus YOR083W, strain WHI5, active compounds read low 0.981 | locus YOR106W, strain vam3, active compounds read low 0.933 | locus YOR136W, strain idh2, active compounds read low 0.994 | locus YOR144C, strain elg1, active compounds read low 0.993 | locus YOR184W, strain ser1, active compounds read low 0.974 | locus YOR231W, strain MKK1, active compounds read low 1.04 | locus YOR265W, strain rbl2, active compounds read low 0.976 | locus YOR270C, strain vph1, active compounds read low 0.947 | locus YOR290C, strain snf2, active compounds read low 0.962 | locus YOR316C, strain cot1, active compounds read low 0.982 | locus YPL051W, strain arl3, active compounds read low 0.964 | locus YPL055C, strain LGE1, active compounds read low 1.07 | locus YPL078C, strain atp4, active compounds read low 0.991 | locus YPL106C, strain sse1, active compounds read low 0.917 | locus YPL240C, strain hsp82, active compounds read low 0.975 | locus YPL241C, strain CIN2, active compounds read low 0.982 | locus YPL256C, strain CLN2, active compounds read low 1.02 | locus YPR119W, strain clb2, active compounds read low 0.988 | locus YPR141C, strain kar3, active compounds read low 0.995 | locus YPR163C, strain tif3, active compounds read low 0.968 | locus YPR167C, strain met16, active compounds read low 0.976 | strain wtn01, active compounds read low 0.981
